PubChem BioAssay (Tox21)
Several values for one entry are separate records, joined by “and”; a condition that tells them apart may be missing. Equal values may be shown once. Inconclusive results are not listed. Entries that show only a call come without a potency. Activity calls are given as the source filed them. The call rests on the fitted dose curve.

Target: Thyrotropin receptor (Homo sapiens) (UniProt P16473)
Assay: qHTS assay to identify small molecule agonists of the thyroid stimulating hormone receptor (TSHR) signaling pathway (AID 1224843); further: nearly all actives have a fitted effect of over 45% in size
Conditions: TSHR-HEK293 cells, cAMP HTRF, agonist mode, 30 min; series mostly up to 92.4 µM
Method in brief: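 A cell-based cAMP HTRF format was run in TSHR-transfected HEK293 cells, 800 per well. Treatment: 30 min, room temperature. Detection: 1 h with labelled cAMP and anti-cAMP cryptate. Concentration-response over 15 points, three replicates.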
Potency means the concentration at half of the fitted maximal effect.

Thyrotropin receptor (Homo sapiens), sequence (P16473 whole entry, looked up): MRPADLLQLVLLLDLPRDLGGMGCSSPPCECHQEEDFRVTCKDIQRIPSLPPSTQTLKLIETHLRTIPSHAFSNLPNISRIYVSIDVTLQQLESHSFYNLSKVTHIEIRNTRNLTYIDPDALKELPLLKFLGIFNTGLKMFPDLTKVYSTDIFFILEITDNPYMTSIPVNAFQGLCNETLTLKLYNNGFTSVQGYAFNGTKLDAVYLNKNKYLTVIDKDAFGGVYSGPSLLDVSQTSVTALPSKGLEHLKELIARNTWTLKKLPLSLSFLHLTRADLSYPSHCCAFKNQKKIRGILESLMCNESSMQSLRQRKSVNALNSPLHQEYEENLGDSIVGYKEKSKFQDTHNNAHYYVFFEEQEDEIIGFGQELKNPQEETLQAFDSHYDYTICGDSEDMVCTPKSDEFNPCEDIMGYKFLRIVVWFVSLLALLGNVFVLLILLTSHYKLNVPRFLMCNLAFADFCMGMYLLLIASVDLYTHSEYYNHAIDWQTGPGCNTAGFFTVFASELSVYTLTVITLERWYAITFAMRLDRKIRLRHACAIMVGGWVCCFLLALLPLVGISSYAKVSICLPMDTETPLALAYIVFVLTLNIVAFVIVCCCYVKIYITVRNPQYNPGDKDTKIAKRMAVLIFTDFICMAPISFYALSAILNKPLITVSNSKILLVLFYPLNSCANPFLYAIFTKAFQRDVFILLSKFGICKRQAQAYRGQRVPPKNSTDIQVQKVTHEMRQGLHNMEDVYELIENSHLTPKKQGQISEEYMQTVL

Row | Structure (SMILES) | Potency
1 | CN(C)c1ccc(N=Nc2ccccc2)cc1 | inactive
2 | ClCc1ccccc1CCl | inactive
3 | N#Cc1c(-c2ccc(Cl)cc2)[nH]c(C(F)(F)F)c1Br | inactive
4 | COc1ccc([N+](=O)[O-])cc1O | inactive
5 | CC(C)(COCC1CO1)COCC1CO1 (configuration not stated) | inactive
6 | Nc1ccc([N+](=O)[O-])cc1Cl | inactive
7 | Nc1ccc(Cl)cc1C(=O)c1ccccc1 | inactive
8 | BrCC(Br)c1ccccc1 (configuration not stated) | inactive
9 | CCCN(CCC)c1c([N+](=O)[O-])cc(S(N)(=O)=O)cc1[N+](=O)[O-] | 5.18 µM (active)
10 | Cc1cc(C(C)(C)c2cc(C)c(O)c(C)c2)cc(C)c1O | 33.2 µM (active)
11 | N#C/C=C/C#N | inactive
12 | N#Cc1ccccc1Cl | inactive
13 | O=c1[nH]c2ccccc2n1CCCN1CCC(n2c(=O)[nH]c3cc(Cl)ccc32)CC1 | inactive
14 | CCCCCCCCc1ccc(O)cc1 | inactive
15 | CCc1cc(C)cc(CC)c1-c1c(OC(=O)C(C)(C)C)n2n(c1=O)CCOCC2 | inactive
16 | CC(O)C#N (configuration not stated) | inactive

System: not listed separately
Assay: qHTS assay to identify small molecule agonists of the hypoxia (HIF-1) signaling pathway - cell viability counter screen (AID 1224844); further: nearly all actives have a fitted effect of over 50% in size
Conditions: HRE-bla ME-180 viability, CellTiter-Glo luminescence, 17 h; series mostly up to 76.8 µM
Method in brief: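 Cytotoxicity was measured in parallel with the HRE-driven beta-lactamase readout: after 17 hrs of compound exposure at 37C, HRE-bla ME-180 cells received CellTiter-Glo and luminescence was recorded 30 min later.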

Row | Structure (SMILES) | Potency
17 | CN(C)C(=S)[S-].CN(C)C(=S)[S-].[Cu+2] | 2.67 µM (active)
18 | O=C(CBr)c1ccc(O)cc1 | inactive
19 | CN(C)c1ccc(N=Nc2ccccc2)cc1 | inactive
20 | CCCCCCCCCCCCCCC(Br)C(=O)O (configuration not stated) | 49 µM (active)
21 | CCCSP(=O)(OCC)SCCC | inactive
22 | N#Cc1c(-c2ccc(Cl)cc2)[nH]c(C(F)(F)F)c1Br | inactive
23 | COc1ccc([N+](=O)[O-])cc1O | inactive
24 | Oc1c(Br)c(Br)c(Br)c(Br)c1Br | 43.9 µM (active)
25 | CCCCN(CCCC)C(=S)[S-].CCCCN(CCCC)C(=S)[S-].[Zn+2] | 15.5 µM (active)
26 | Nc1ccc([N+](=O)[O-])cc1Cl | inactive
27 | CC[C@H](C)[C@H]1O[C@]2(C=C[C@@H]1C)C[C@@H]1C[C@@H](C/C=C(\C)[C@@H](O[C@H]3C[C@H](OC)[C@@H](O[C@H]4C[C@H](OC)[C@@H](O)[C@H](C)O4)[C@H](C)O3)[C@@H](C)/C=C/C=C3\CO[C@@H]4[C@H](O)C(C)=C[C@@H](C(=O)O1)[C@]34O)O2 | 28.9 µM (active)
28 | Nc1ccc(Cl)cc1C(=O)c1ccccc1 | inactive
29 | BrCC(Br)c1ccccc1 (configuration not stated) | inactive
30 | CCCN(CCC)c1c([N+](=O)[O-])cc(S(N)(=O)=O)cc1[N+](=O)[O-] | 37 µM (active)
31 | CCOP(=O)(NC(C)C)Oc1ccc(SC)c(C)c1 (configuration not stated) | inactive
32 | Cc1cc(C(C)(C)c2cc(C)c(O)c(C)c2)cc(C)c1O | inactive
33 | Cc1cc(C)c(C2=C(OC(=O)CC(C)(C)C)C3(CCCC3)OC2=O)c(C)c1 | inactive
34 | N#Cc1ccccc1Cl | inactive
35 | CN(C)C(=S)S | 1.41 µM (active) and 4.86 µM (active) and 4.36 µM (active)
36 | [Cd+2].[Cl-].[Cl-] | 55.4 µM (active)
37 | CC(=O)[O-].CC(=O)[O-].[Hg+2] | 3.47 µM (active)
38 | O=c1[nH]c2ccccc2n1CCCN1CCC(n2c(=O)[nH]c3cc(Cl)ccc32)CC1 | inactive
39 | CCCCCCCCc1ccc(O)cc1 | 39.1 µM (active)
40 | CCc1cc(C)cc(CC)c1-c1c(OC(=O)C(C)(C)C)n2n(c1=O)CCOCC2 | inactive
41 | CC(O)C#N (configuration not stated) | inactive
42 | CC(=O)[O-].CC(=O)[O-].O.O.[Cd+2] | 34.2 µM (active)
